In PubChem BioAssay (NCI):
Compounds without any hit were thinned out: in the full panel of roughly 83,000, 20% have a hit.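 Note: values are percent growth. 100 is the growth of untreated cells, values between 100 and 0 indicate rising inhibition; between -100 and 0 indicates cell death.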 Values without a mark were called inactive. The source made the active and inactive calls. Rule for the calls: active = growth percent below 10; inactive = the rest.

system: A498 renal; assay: NCI-60 one-dose screen, 48 h (100 = growth as untreated, 0 = no growth, -100 = all killed); conditions: 10 µM unless noted

SMILES | growth
CCCCCN(CCCCC)CC(O)c1cc(C)c2ccc3cc(C(C)C)ccc3c2c1 (configuration not stated) | 19.5%
CN(Cc1ccccc1)c1nc(Cl)c(C2CC(c3ccccc3)=NN2c2ccccc2)s1 (configuration not stated) | 105%
COC(=O)c1ccc(NC(=O)Nc2ccc(C(=O)OC)cc2)cc1 | 81.3%
C=C1C(=O)O[C@H]2[C@H]1CC/C(COC(=O)NCc1ccc(Cn3c(=O)sn(-c4ccc(C#N)cc4)c3=O)cc1)=C\CC[C@@]1(C)O[C@@H]21 | 120%
NS(=O)(=O)c1ccc(-c2cc(-c3nnc(SCC(=O)Nc4ccc(C(=O)/C=C/c5ccc(Cl)cc5)cc4)n3-c3ccccc3)c3ccccc3n2)cc1 | 49.9%
CO[C@H](C(=O)[C@@H](O)[C@@H](C)O)[C@@H]1Cc2cc3cc(O[C@H]4C[C@@H](O[C@H]5C[C@@H](O)[C@H](O)C(C)O5)[C@H](O)C(C)(O)O4)cc(O)c3c(O)c2C(=O)[C@H]1O[C@H]1C[C@@H](O[C@H]2C[C@@H](O[C@H]3C[C@@H](OC)[C@H](O)C(C)O3)[C@@H](O)C(C)O2)[C@H](O)C(C)O1 (some centres not stated) | -30.9% (active)
COc1ccc(/C=C(/C(=O)n2cnnn2)c2cc(OC)c(OC)c(OC)c2)cc1 | 1.86% (active)
COc1cccc(/C=N/NC(=O)c2ccccc2N2CCCC2)c1O | 67.1%
CN1CCN(c2ccc(NC(=O)c3cncnc3Nc3ccc(OCc4cccc(F)c4)c(Cl)c3)cc2)CC1 | 70.8%
C=C1C(=O)O[C@H]2[C@H]1CC/C(CNC(=O)c1c[nH]c3ccc(F)cc13)=C\CC[C@@]1(C)O[C@@H]21 | 15.4%
Cc1ncc(C(=O)Nc2ccc(CN3CCN(C)CC3)c(C(F)(F)F)c2)cc1C#Cc1cnc(N)c2ncccc12 | -6.89% (active)
CCNC(=O)Oc1ccc(/C(=C(/CC)Cc2ccccc2)c2ccc(OCCN3CCCC3)cc2)cc1 | 89.3%
CCOC(=O)c1ccccc1-c1c2ccc(=[N+](C)C)cc-2oc2cc(N(C)C)ccc12 | 0.621% (active)
O=C(Nc1ncc(Cc2ccccc2)s1)c1ccc2c(c1)OCCCO2 | -2.27% (active)
CCCCNc1cc(-c2cn[nH]c2-c2cc(C)cc(OC)c2)nc(-c2cccnc2)n1 | 64.4%
C=C1CC[C@@H]2[C@](C)(COC(C)=O)[C@H](OC(C)=O)CC[C@@]2(C)[C@@H]1CC(Nc1ccc(S(=O)(=O)NC(C)=O)cc1)C1=CCOC1=O (some centres not stated) | 73.4%

SMILES | growth
C/C=C(\C)C(=O)N[C@H]1C(O)C[C@]2(C)C3CC[C@@]4(C)C(CC[C@@H]4C(C)N(C)C)C3CCC2C1O (some centres not stated) | 92.9%
O=C(O)COc1ccc(Cl)c(Cl)c1 | 110%
NS(=O)(=O)c1ccc(C(=O)NN2C(=O)c3c(Br)c(Br)c(Br)c(Br)c3C2=O)cc1 | 81.7%
CS(=O)(=O)c1ccc(NC(=O)c2ccccc2)nc1 | 92.3%
FC(F)(F)Oc1cccc(-c2cnc3ccc(-c4ccncc4)nn23)c1 | 23%
Cc1ccc2c(-n3nc(C#N)c(C#N)c3N)cc(=O)[nH]c2c1 | 105%
CCOC(=O)c1c(C)nc2c(c1N)CC(=O)N2Cc1ccc(OC)cc1 | 63.5%
COc1cccc(CCNc2ncnc3c2ncn3Cc2nnc3c4ccccc4c(Cl)nn23)c1 | 83.4%
C=C1C(=O)O[C@H]2[C@H]1CC/C(COC(=O)c1ccc(C(=O)O)s1)=C\CC[C@@]1(C)O[C@@H]21 | 104%
O=S(=O)(Nc1cc(Sc2cccc3cccnc23)c(O)c2ccccc12)c1ccccc1 | 70.4%
CCOC(=O)c1nn(CC(O)c2ccccc2)c(NC(=O)Nc2cccc(F)c2)c1C (configuration not stated) | 76.7%
Cn1ccc(=O)nc1 | 98.1%
CNCc1cccc2c1OCCOCCOCCNS(=O)(=O)c1ccc(cc1)-c1cnc(N)c(n1)C(=O)N2 | 51.5%
C=C(C)[C@@H]1CC[C@]2(C(=O)N3CCN(C)CC3)CC[C@]3(C)[C@H](CC[C@@H]4[C@@]5(C)CC[C@H](OC(=O)c6ccccc6C(=O)O)C(C)(C)[C@@H]5CC[C@]43C)[C@@H]12 | 74.9%
CCNc1ccc(-c2nc3ccccc3n3cccc23)cc1 | 62.5%
CSc1nc(C)c([N+](=O)[O-])c(N)n1 | 101%
